# Assay outcomes: PubChem BioAssay, DiRusso Lab, Biochemistry Department, University of Nebraska
# Only a selection was taken, and hits are over-represented in it overall.
# Chlamy TAG – algal TAG accumulation induction; Chlamydomonas reinhardtii TAG, Nile Red fluorescence, 72 h; hit rate 0.84% among 44,000; AID 1159537; calls only at 10 µM (by protocol); call rule not given here;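 note: hits raise Nile Red signal meaning more stored TAG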
# An asterisk follows results filed as active; i = inactive; + = active, no number.
SMILES,Chlamy TAG
Cc1cc2n(CCN3CCOCC3)c3ccccc3n2n1,i
Cc1ccc2nc(NC(=O)C3CC3)sc2c1,+
CC(C)(Oc1ccc(Cl)cc1)C(=O)Nc1cccnc1,i
Cc1cc(C)c(S(=O)(=O)N2CCN(C)CC2)cc1C,i
O=[N+]([O-])c1ccc(OCCCN2CCCC2)cc1,i
CCN1CCN(C/C=C/c2ccccc2)CC1,i
CCc1ccc(CN2CCSCC2)cc1,i
CCCN(CCO)Cc1cccc(F)c1,i
CC(C)(C)c1ccc(OCCCCN2CCOCC2)cc1,+
Cn1c(SCC(=O)NCc2ccccc2)nnc1-c1ccc(NC(=O)c2ccccc2F)cc1,i
CC(=O)c1c(C(C)=O)c(C)n(CC(=O)c2ccccc2)c1C,i
CC(Oc1ccc(Cl)cc1Cl)C(=O)N1CCN(C)CC1 (stereo unspecified),i
O=C(NC1CCN(Cc2ccccc2)CC1)c1sc2ccccc2c1Cl,i
CC(=O)Nc1nnc(SCC(=O)NCC2CCCO2)s1 (stereo unspecified),i
O=C(NC1CCCCC1)c1ccc([N+](=O)[O-])o1,i
Cc1c(Cl)cccc1NC(=O)CCN1CCN(C/C=C/c2ccccc2)CC1,i
O=C(N/C(=C\c1cccc([N+](=O)[O-])c1)C(=O)N1CCCCCC1)c1cccs1,i
O=C(Nc1ccc(Br)cc1)c1ccccc1Cl,+
CCCC1CCc2c(sc(N)c2C#N)C1 (stereo unspecified),i
O=C(CSC1=NC(=O)C(Cc2ccccc2)C(=O)N1)Nc1ccc(Br)cn1 (stereo unspecified),i
Cc1ccc(CN2CCC(C(=O)N3CCN(c4cccc(C)c4C)CC3)CC2)o1,i
Cc1ccc(CNC(=O)C(=O)NCc2ccccc2Cl)cc1,i
Cc1ccc(N(Cc2ccc(C(=O)NCCSc3ccccn3)cc2)S(C)(=O)=O)cc1C,i
O=C(O)CCSCC(=O)c1ccc(NS(=O)(=O)c2ccccc2)cc1,+
CN1CCN(CCOCCOc2ccc(Cl)cc2C(C)(C)C)CC1,i
SMILES,Chlamy TAG
O=C(C1CCN(CC2CCCCC2)CC1)N1CCN(c2ccccc2F)CC1,+
CC(NC(=O)C(C)(C)Oc1ccc(Cl)cc1)c1ccncc1 (stereo unspecified),i
O=C(c1ccc(F)cc1)N1CCN(Cc2ccc([N+](=O)[O-])cc2)CC1,i
Cc1cc(C)c(C)c(OCC(=O)NCCN2CCOCC2)c1,i
O=C1C2C3CCC(C3)C2C(=O)N1c1nccs1 (stereo unspecified),+
CN1CCC(N(C)Cc2ccc(Cl)c(Cl)c2)CC1,i
O=C(Nc1ccc(Cl)cc1F)c1ccc(C(=O)Nc2ccc(Cl)cc2F)cc1,i
Cc1cc(N2CCCCC2)nc(N)n1,i
O=[N+]([O-])c1ccc(CNC2CCCCCC2)cc1,+
Nc1nc(N)nc(-c2ccc([N+](=O)[O-])cc2)n1,i
COc1ccc(CNC2CCCCC2C)cc1 (stereo unspecified),i
Cc1ccc(S(=O)(=O)n2cccn2)cc1,+
CC1CCCCC1NCc1ccc([N+](=O)[O-])cc1 (stereo unspecified),i
O=C(CSc1nc2sc3c(c2c(=O)n1-c1ccccc1)CCC3)c1ccco1,i
O=C1CCCC2=C1C(c1ccc(OCc3ccc([N+](=O)[O-])cc3)cc1)C1=C(CCCC1=O)N2,i
O=C(Nc1ccccc1C(=O)Nc1ccccc1Cl)c1ccncc1,+
Cc1cc(Cl)c(OCCCN2CCN(C)CC2)c(Br)c1,i
CC(C)NCC(=O)NC12CC3CC(CC(C3)C1)C2,+
CC(C)(C)c1cc(CCC(=O)O)cc(C(C)(C)C)c1O,i
COc1ccc(C(=O)N2CCN(C3CCC(c4ccccc4)CC3)CC2)cc1OC (stereo unspecified),i
COc1ccc(C(=O)N2CCN(C3C4CC5CC(C4)CC3C5)CC2)cc1 (stereo unspecified),i
O=C(NC1CCN(Cc2ccccc2)CC1)c1ccc(Cl)cc1Cl,+
Clc1ccccc1-c1nnc(-c2ccccc2Cl)o1,i
COc1ccc(CNCc2ccc(OC)cc2)cc1,i
Fc1ccccc1CSC1=NCCN1,+
SMILES,Chlamy TAG
CCN1CCN(Cc2ccc(N(CC)CC)cc2)CC1,+
COCCNS(=O)(=O)c1cc(Cl)ccc1OC,+
CC1CCCN(C2CCN(S(=O)(=O)c3ccc(F)cc3)CC2)C1 (stereo unspecified),+
Fc1ccccc1N1CCN(CC2CCCCC2)CC1,+
O=[N+]([O-])c1ccccc1S(=O)(=O)N1CCN(CC2CC3C=CC2C3)CC1 (stereo unspecified),i
O=C(Cc1cccs1)Nc1ccccc1C(=O)Nc1ccc(C(=O)O)cc1,i
CCOc1ccc(C(=O)N2CCCCC2)cc1OCC,i
C=CCc1cc(C)ccc1OCCCCN1CCN(C)CC1,i
Cc1cc(=O)[nH]c(NCc2ccccc2)n1,i
O=C(O)c1ccc([N+](=O)[O-])c2c1NC(c1ccccc1)C1CC=CC21 (stereo unspecified),i
Clc1cc(Br)ccc1OCCCCN1CCCC1,i
CCOc1ccccc1C(=O)NCCNC(=O)c1ccccc1OCC,i
CC(=O)Nc1ccc(-c2nc3ccc(C)cc3s2)cc1,i
OC(COc1ccc(OCC(O)CN2CCCC2)cc1)CN1CCCC1 (stereo unspecified),i
CCN(CC)CCN1C(=O)C(O)=C(C(=O)c2cccs2)C1c1cccnc1 (stereo unspecified),i
O=C(Nc1ncccn1)c1ccc([N+](=O)[O-])cc1,i
O=C1CC(N2CCN(C/C=C/c3ccccc3)CC2)C(=O)N1c1ccc(Br)cc1 (stereo unspecified),i
O=C1C(=O)N(CCCO)C(c2ccc(Br)cc2)C1=C(O)c1ccccc1 (stereo unspecified),i
CC(O)c1nc2ccccc2n1Cc1ccccc1Cl (stereo unspecified),i
O=C(NC1CCN(Cc2ccccc2)CC1)c1ccccc1Br,i
O=C(CN1CCCCC1)Nc1ncc(Cc2ccc(F)cc2)s1,+
Cc1ccc(CNC(=O)C(=O)Nc2cccc(F)c2)cc1,i
CC(=O)c1cccc(NC(=O)CN(c2cccc(Br)c2)S(C)(=O)=O)c1,i
O=S(=O)(c1ccc(F)cc1)N1CCN(C2CCCC2)CC1,i
O=C(c1ccc([N+](=O)[O-])cc1)N1CCN(CCO)CC1,i
SMILES,Chlamy TAG
CC(NC(=O)C(=O)Nc1cccc(F)c1)c1ccccc1 (stereo unspecified),i
Cc1ccc(OCC(=O)NC(C)C)cc1C,i
Cc1ccc(C(=O)Nc2sc3c(c2C(N)=O)CCC(C)C3)o1 (stereo unspecified),i
Cc1ccc(C(C)CCN2CCN(C)CC2)o1 (stereo unspecified),i
COc1cccc(N(C(C)=O)C2=C(NC3CCCCC3)C(=O)c3ccccc3C2=O)c1,i
CCOc1ccc(C(=O)Nc2cccc([N+](=O)[O-])c2)cc1Cl,i
COc1cccc(CN(C)C2CCN(C)CC2)c1,i
C(=C\c1ccccc1)/CN1CCN(C2CCN(CCc3ccccc3)CC2)CC1,i
COc1ccccc1C1Nc2ccc3ncccc3c2C2=C1C(=O)CCC2 (stereo unspecified),i
CCCC(=O)Nc1ccccc1NC(=O)c1cccs1,i
COc1ccc(Cl)cc1S(=O)(=O)NCc1cccnc1,i
C=CCn1c(SCC(=O)NCCc2ccccc2)nnc1-c1ccc(Cl)cc1Cl,+
Cc1c(NC(=O)c2cccc([N+](=O)[O-])c2)cccc1-c1nc2ncccc2o1,i
